Some test systems named below: NCI-H23 lung; NCI-H226 lung; NCI-H322M lung; HOP-62 NSCLC; NCI-H460 lung; NCI-H522 lung; A549/ATCC NSCLC; 786-0 renal; COLO 205 colon; DU-145 prostate; K-562 leukemia; MALME-3M melanoma; MDA-MB-231 breast; RXF 393 renal; SF-268 CNS; SF-295 CNS; SF-539 CNS; UACC-257 melanoma; M14 melanoma.
Common to all, as to assay: NCI-60 one-dose screen, 48 h (100 = growth as untreated, 0 = no growth, -100 = all killed)
Holding throughout (conditions): 10 µM unless noted

The panel holds about 83,000 compounds, 20% with a hit somewhere; the sample as a whole holds those more often.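 For each line, cells grew in 96-well plates with the test compound present at a single concentration for 48 hours.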 Unmarked numbers belong to inactive results. The source made the active and inactive calls. The calls were made as follows: active = growth percent below 10; inactive = the rest.

For `Fc1cc(-c2cnc3nonc3n2)c(Cl)cc1Cl`, the growth in the assay with NCI-H23 lung is 94.2%; in the assay with NCI-H226 lung it was 111%; with NCI-H322M lung it was 94.1%; in the assay on HOP-62 NSCLC it was 98.3%; with NCI-H460 lung, 106%; in the assay on NCI-H522 lung, -72.3% (active). Also, the growth in the assay on A549/ATCC NSCLC was 102%; with 786-0 renal, 79.3%; in the assay on COLO 205 colon, 60.2%; in the assay with DU-145 prostate, 85.3%; in the assay on K-562 leukemia, 28.9%; in the assay with MALME-3M melanoma, 41.1%. Also, the growth was 83.4% in the assay with MDA-MB-231 breast; 93% with RXF 393 renal; 90.9% with SF-268 CNS; 99.4% with SF-295 CNS; 110% with SF-539 CNS; 96% in the assay on UACC-257 melanoma. In addition, the growth in the assay with M14 melanoma is 76.8%.

In the case of `CCN(CC)CC(=O)Nc1c(C)cc(C(=O)NN)cc1C`, the growth with NCI-H23 lung is 94.8%; in the assay with NCI-H226 lung, 99.7%; in the assay with NCI-H322M lung, 89.1%; with HOP-62 NSCLC it was 88.5%; in the assay with NCI-H460 lung it was 105%; with NCI-H522 lung it was 105%. Further, the growth in the assay on A549/ATCC NSCLC was 106%; in the assay on 786-0 renal, 106%; in the assay on COLO 205 colon, 95.4%; with DU-145 prostate, 96.8%; in the assay on K-562 leukemia, 94.9%; in the assay on MALME-3M melanoma, 73.9%. Besides, the growth in the assay with MDA-MB-231 breast is 103%; in the assay with RXF 393 renal, 110%; in the assay with SF-268 CNS, 93.9%; with SF-295 CNS, 105%; in the assay with SF-539 CNS it was 100%; with UACC-257 melanoma, 100%. Also, the growth with M14 melanoma is 96.2%.

`COc1ccc(-n2c(COc3ccc(F)cc3)n[nH]c2=S)cc1`: the growth in the assay with NCI-H23 lung was 112%; with NCI-H226 lung it was 101%; in the assay with NCI-H322M lung, 96.8%; in the assay on HOP-62 NSCLC, 105%; in the assay on NCI-H460 lung, 110%; with NCI-H522 lung it was 90.3%. In addition, the growth in the assay with A549/ATCC NSCLC was 131%; in the assay with 786-0 renal it was 102%; in the assay on COLO 205 colon, 116%; in the assay with DU-145 prostate it was 112%; in the assay with K-562 leukemia, 129%; with MALME-3M melanoma it was 115%. Also, the growth in the assay on MDA-MB-231 breast is 89.3%; with RXF 393 renal, 80.3%; with SF-268 CNS, 97.8%; with SF-295 CNS, 74.1%; in the assay with SF-539 CNS, 101%; with UACC-257 melanoma it was 186%. In the assay with M14 melanoma, the growth is 112%.

For the compound `O=C1N(Cc2ccccc2Cl)c2ccccc2C12NN=C(c1ccccc1)S2` (stereo unspecified), the growth is 54.8% in the assay on NCI-H23 lung; 67.5% with NCI-H226 lung; 56.5% in the assay on NCI-H322M lung; 61.2% in the assay with HOP-62 NSCLC; 17.5% with NCI-H460 lung; 75.6% with NCI-H522 lung. For the same compound, the growth was 53.4% in the assay on A549/ATCC NSCLC; 73.7% with 786-0 renal; 100% in the assay with COLO 205 colon; 61.9% in the assay with DU-145 prostate; 43.1% with K-562 leukemia; 82.8% with MALME-3M melanoma. The growth in the assay on MDA-MB-231 breast is 72.8%; with RXF 393 renal, 75.1%; in the assay on SF-268 CNS it was 51.7%; with SF-295 CNS, 41%; in the assay on SF-539 CNS it was 66.3%; with UACC-257 melanoma, 87.6%. Further, the growth in the assay on M14 melanoma is 58.3%.

On to `O=C(O/C(=C/c1ccccc1)C(F)(F)F)c1ccccc1`, for which the growth in the assay with NCI-H23 lung is 109%; in the assay on NCI-H226 lung, 102%; in the assay on NCI-H322M lung, 125%; with HOP-62 NSCLC it was 105%; in the assay with NCI-H460 lung, 117%; with NCI-H522 lung, 105%. The growth with A549/ATCC NSCLC was 101%; in the assay on 786-0 renal, 107%; with COLO 205 colon it was 99.3%; with DU-145 prostate, 102%; in the assay on K-562 leukemia, 101%; with MALME-3M melanoma it was 118%. The growth in the assay on MDA-MB-231 breast is 95%; with RXF 393 renal, 108%; with SF-268 CNS it was 96%; in the assay with SF-295 CNS, 114%; in the assay with SF-539 CNS it was 103%; in the assay on UACC-257 melanoma, 101%. Besides, the growth in the assay with M14 melanoma was 107%.

With `O=C(/C=C/c1ccco1)c1ccccc1O`, the growth in the assay with NCI-H23 lung was 93.5%; in the assay on NCI-H226 lung, 99.6%; with NCI-H322M lung it was 105%; in the assay with HOP-62 NSCLC, 109%; in the assay on NCI-H460 lung it was 108%; in the assay on NCI-H522 lung, 88.3%. Besides, the growth in the assay on A549/ATCC NSCLC is 101%; in the assay with 786-0 renal, 96.8%; in the assay with COLO 205 colon, 119%; in the assay on DU-145 prostate, 108%; with K-562 leukemia it was 117%; with MALME-3M melanoma it was 121%. The growth is 111% in the assay with MDA-MB-231 breast; 92.4% in the assay on RXF 393 renal; 99.4% with SF-268 CNS; 110% in the assay with SF-295 CNS; 98.2% in the assay with SF-539 CNS; 112% with UACC-257 melanoma. Besides, in the assay with M14 melanoma, the growth is 105%.

`CCCCSc1ncnc2c1ncn2C1CCCCO1` (stereo unspecified): the growth in the assay with NCI-H23 lung was 106%; in the assay on NCI-H226 lung, 107%; with NCI-H322M lung, 114%; in the assay on HOP-62 NSCLC, 105%; with NCI-H460 lung it was 111%; in the assay on NCI-H522 lung it was 106%. In addition, the growth in the assay with A549/ATCC NSCLC was 105%; in the assay on 786-0 renal, 97.9%; in the assay on COLO 205 colon, 108%; in the assay with DU-145 prostate, 121%; in the assay with K-562 leukemia it was 97%; in the assay on MALME-3M melanoma, 115%. Moreover, the growth is 110% in the assay on MDA-MB-231 breast; 120% in the assay with RXF 393 renal; 106% with SF-268 CNS; 111% in the assay on SF-295 CNS; 104% in the assay on SF-539 CNS; 108% in the assay on UACC-257 melanoma. In the assay on M14 melanoma, the growth was 103%.

Turning to `CCN(CC)CCCC(C)Nc1c(-c2ccccc2)cnc2cc(Cl)ccc12` (stereo unspecified), the growth with NCI-H23 lung is 73.2%; in the assay with NCI-H226 lung it was 115%; in the assay with NCI-H322M lung, 97.4%; in the assay with HOP-62 NSCLC, 101%; in the assay on NCI-H460 lung it was 76.4%; in the assay with NCI-H522 lung it was 50.1%. In addition, the growth was 57.1% with A549/ATCC NSCLC; 52% in the assay on 786-0 renal; 85.3% with COLO 205 colon; 87.5% with DU-145 prostate; 13.3% in the assay on K-562 leukemia; -6.83% (active) in the assay on MALME-3M melanoma. Moreover, the growth was 63.1% in the assay on MDA-MB-231 breast; 63.4% in the assay with RXF 393 renal; 77.7% with SF-268 CNS; 86.5% with SF-295 CNS; 83.2% with SF-539 CNS; -26.6% (active) in the assay with UACC-257 melanoma. The growth in the assay with M14 melanoma was -95.7% (active).

With `CC1(C)CC(=O)c2cc3c(N)c(C(=O)Nc4ccc(Cl)cc4)sc3nc2C1`, the growth with NCI-H23 lung was 105%; in the assay with NCI-H226 lung, 108%; in the assay with NCI-H322M lung it was 114%; with HOP-62 NSCLC, 108%; in the assay with NCI-H460 lung, 109%; with NCI-H522 lung it was 95.8%. In addition, the growth with A549/ATCC NSCLC was 97.6%; in the assay with 786-0 renal, 98.7%; with COLO 205 colon, 117%; in the assay with DU-145 prostate, 103%; in the assay on K-562 leukemia, 107%; with MALME-3M melanoma, 119%. The growth is 115% in the assay on MDA-MB-231 breast; 116% with RXF 393 renal; 125% in the assay with SF-268 CNS; 100% with SF-295 CNS; 114% in the assay with SF-539 CNS; 91.4% in the assay with UACC-257 melanoma. Further, the growth in the assay on M14 melanoma was 107%.

For the origin of these results see PubChem BioAssay (NCI).
